Results published in PubChem BioAssay (NCI).
The panel holds about 83,000 compounds, 20% with a hit somewhere; the sample as a whole holds those more often.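 Cells were grown in 96-well plates and exposed to the test compound at a single concentration for 48 hours; results are reported as percent growth, with values below 10 considered active.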 A number with no mark means an inactive call. The source made the active and inactive calls.

Assays:
Experiment in all cases: NCI-60 one-dose screen, 48 h (100 = growth as untreated, 0 = no growth, -100 = all killed)
Settings in all cases: 10 µM unless noted
[1] = tested on: NCI-H23 lung
[2] = tested on: NCI-H226 lung
[3] = tested on: NCI-H322M lung
[4] = tested on: HOP-62 NSCLC
[5] = tested on: NCI-H460 lung
[6] = tested on: HOP-92 NSCLC
[7] = tested on: NCI-H522 lung
[8] = tested on: A549/ATCC NSCLC
[9] = tested on: 786-0 renal
[10] = tested on: COLO 205 colon

Row | SMILES | growth [1] | growth [2] | growth [3] [%] | growth [4] | growth [5] | growth [6] | growth [7] | growth [8] | growth [9] | growth [10]
1 | COc1ccc(/C=C/C(=O)c2ccc(-n3cc(CN4CCN(c5cc6c(cc5F)c(=O)c(C(=O)O)cn6C5CC5)CC4)nn3)cc2)cc1OC | 50.6% | 32.4% | 52.6 | 38.7% | 53.1% | 81.6% | 49.5% | 15.7% | 43.7% | 60.9%
2 | COc1ccc(C2=NN(C(=O)COc3ccc(Cl)cc3)C(O)(c3cc(F)c(Cl)cc3Cl)C2)cc1 (stereo not given) | 96.3% | 109% | 83.4 | 61.8% | 109% | 39.4% | 79.5% | 96.4% | 82% | 101%
3 | COc1ccc(-c2nn(-c3ccc(NC(=O)c4cc(Cl)cc(Cl)c4)cc3)cc2-c2ccncc2)cc1Cl | 83.7% | 98.4% | 88.6 | 59.9% | 38.3% | 84.6% | 87.6% | 53.1% | 3.68% (active) | 46.9%
4 | CC(C)(C)C(=O)/C=c1/[nH]c(=O)/c(=C/c2ccccc2O)s1 | 73.1% | 76.4% | 71.7 | 46% | 23.8% | 80.4% | 26.8% | 44.2% | 87.3% | 89.1%
5 | CCNc1ncnc2n[nH]nc12 | 96.9% | 90.8% | 101 | 95.7% | 103% | 83.1% | 93.2% | 91.1% | 96.1% | 105%
6 | O=C(O)c1ccc(-n2cc(/C=N/Nc3ccc(Cl)cc3)c(-c3ccc(F)c(F)c3)n2)cc1 | 84.9% | 95% | 72.5 | 107% | 93.1% | 81.5% | 47.6% | 78.9% | 67.2% | 99.7%
7 | C[C@H]1C=C(C[C@@H](O)CCCCCCCCCC[C@@H](O)[C@H]2CCC(=O)O2)C(=O)O1 | 95.5% | 96.5% | 94.2 | 109% | 113% | 68% | 73.3% | 110% | 96.8% | 92.5%
8 | COc1ccccc1C(OC(C)=O)OC(C)=O | 98.7% | 94% | 97.5 | 104% | 107% | 115% | 78% | 79.5% | 97.7% | 110%
9 | O=C(NCCNc1nccc(-c2c(-c3cccc(O)c3)nc3sccn23)n1)c1ccccc1 | 82.6% | 54.5% | 101 | 119% | 42.4% | 58.6% | 72.7% | 56.3% | 66.5% | 48.5%
10 | COc1ccc(-c2nn(-c3ccc(NC(=O)c4cc(C(F)(F)F)cc(C(F)(F)F)c4)cc3)cc2-c2ccncc2)cc1Cl | 72.1% | 91.1% | 87.4 | 67% | 57.7% | 48.7% | 71.2% | 59.5% | 44.1% | 85.6%
11 | CCCCOc1nc2ccc(Cl)cc2cc1/C=C/C(=O)/C=C/c1ccc(OC)cc1 | 95.9% | 99.6% | 95.6 | 110% | 98.4% | 93.4% | 77.5% | 92.1% | 110% | 93.1%
12 | c1ccc(OCC[P+](c2ccccc2)(c2ccccc2)c2ccccc2)cc1 | 7.98% (active) | 38.5% | 59.4 | 26.8% | 17.1% | -5.38% (active) | -9.67% (active) | 30.9% | 53.2% | 2.02% (active)
13 | Cc1cc(Nc2ccc(Cl)c(Cl)c2)nc(N)n1 | 89.5% | 92% | 110 | 98.3% | 94.3% | 97.7% | 78.3% | 71.8% | 78.9% | 107%
14 | COc1ccc(CCNC=O)cc1OC | 101% | 89.1% | 96.4 | 107% | 102% | 93.4% | 131% | 107% | 99.2% | 96.3%
15 | O=C(N/N=C1\SCC(=O)N1c1ccccc1)c1cc(-c2cc3ccccc3o2)nn1-c1ccccc1 | 44.8% | 118% | 102 | 101% | 121% | 50.9% | 106% | 110% | 102% | 132%
16 | COc1ccc2c(c1)OC(N)=C(C#N)C2c1ccc(F)cc1 (stereo not given) | 49.9% | 80.9% | 55.7 | 41.3% | 15.8% | 59.8% | -10.1% (active) | 45.9% | 28.1% | 30.6%
17 | CC12CCC3C(CCC4CC(O)CCC43C)C1C/C(=C/O)C(=O)O2 (stereo not given) | 98.7% | 96.6% | 107 | 99.1% | 110% | 99.6% | 84.2% | 100% | 111% | 105%
18 | C[C@]12O[C@H]1[C@H](O)c1c(cc(O)c3c1C(=O)c1cccc(O)c1-3)C2=O | 99% | 85.7% | 102 | 96.5% | 99.1% | 101% | 87.8% | 92.9% | 104% | 106%
19 | CC(CN(C)C)CN1c2ccccc2CCc2ccccc21 (stereo not given) | 83.3% | 100% | 77.1 | 96.4% | 103% | 38.9% | 80.2% | 94.4% | 64.3% | 46.1%
20 | COc1ccc(-c2nnc(SCC(=O)Nc3ccc(C(=O)/C=C/c4ccc(Cl)cc4)cc3)o2)cc1OC | 79% | 85.7% | 87.4 | 71.8% | 70% | 29.7% | 16.7% | 90.7% | 70.8% | 116%
21 | Cc1c(C(C)(C)C)cc(C(C)(C)C)c2c1CN(C)CO2 | 102% | 111% | 105 | 103% | 123% | 112% | 93.4% | 111% | 105% | 105%
22 | COc1cc(NC(=O)c2cc(OC)c3ccn(C)c3c2)cc2c1C[C@]1(C)CC[C@@H](O)C(C)(C)[C@H]1O2 | 79.9% | 106% | 90.4 | 46.1% | 49.2% | 44.6% | 76.1% | 63.6% | -1.08% (active) | 51.7%
23 | COc1ccc(/C=C2\CS(=O)(=O)C/C(=C\c3ccc(OC)cc3)C2=O)cc1 | -49.3% (active) | -43.9% (active) | 30.9 | -67.7% (active) | -52.6% (active) | -41.3% (active) | -73.6% (active) | -56.5% (active) | -100% (active) | -70.6% (active)
24 | CCn1cc(/C=C2\Oc3cc(OCC#N)ccc3C2=O)c2cc(OC)ccc21 | 41.6% | 86.4% | 49.3 | 36.6% | 8.51% (active) | 71.2% | 56.7% | 41.1% | 38.3% | 8.22% (active)
25 | O=C(Nc1ccccc1F)Nc1ccccc1Cl | 77.5% | 82.9% | 103 | 91.7% | 92.4% | 97.3% | 54.9% | 88.5% | 107% | 137%
